In PubChem BioAssay AID1903 (Southern Research Specialized Biocontainment Screening …, 2009):
Several values for one entry are separate records, joined by “and”; a condition that tells them apart may be missing. Identical values can stand only once. About 1,200 (0.39%) of roughly 310,000 compounds were called active. How the calls were made is not given here. These entries were drawn from the full list. Results with a measured potency or affinity are listed apart.

molecular target: Large T antigen (Simian virus 40) (UniProt P03070); test: TAg ATPase/helicase activity blockers – biochemical (AID 1903); conditions: SV40 large T antigen ATPase/helicase inhibition assay; at 20 µM; stronger effect = higher value
Sequence (P03070 whole entry, looked up): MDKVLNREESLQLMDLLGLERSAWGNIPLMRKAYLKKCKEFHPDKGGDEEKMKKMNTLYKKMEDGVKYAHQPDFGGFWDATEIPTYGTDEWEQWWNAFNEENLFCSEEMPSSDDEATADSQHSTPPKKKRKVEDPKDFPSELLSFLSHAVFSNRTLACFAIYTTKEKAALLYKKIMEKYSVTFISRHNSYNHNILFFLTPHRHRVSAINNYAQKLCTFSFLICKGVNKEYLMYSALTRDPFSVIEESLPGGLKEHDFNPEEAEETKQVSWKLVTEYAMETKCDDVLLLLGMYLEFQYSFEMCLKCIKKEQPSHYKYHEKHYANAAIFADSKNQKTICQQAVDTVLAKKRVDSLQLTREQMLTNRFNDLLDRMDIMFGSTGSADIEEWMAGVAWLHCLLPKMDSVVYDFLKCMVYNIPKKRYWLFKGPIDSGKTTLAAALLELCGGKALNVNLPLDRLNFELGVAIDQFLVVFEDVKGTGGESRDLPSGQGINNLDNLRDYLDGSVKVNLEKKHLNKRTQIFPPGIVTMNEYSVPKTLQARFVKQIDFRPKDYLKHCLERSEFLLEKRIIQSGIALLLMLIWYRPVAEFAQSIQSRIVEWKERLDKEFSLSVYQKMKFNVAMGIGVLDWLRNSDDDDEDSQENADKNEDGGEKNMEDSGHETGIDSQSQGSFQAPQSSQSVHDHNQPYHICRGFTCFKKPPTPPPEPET

inhibition, inactive:
CCOc1ccccc1NC(=O)C1CCN(c2ccc(S(=O)(=O)N3CCCC3)cc2)CC1 5.71%, NC(=O)c1cc2cc(Br)ccc2oc1=NCc1ccccc1 -0.91%, CC(=NCc1ccccc1)C1=C(O)COC1=O 5.76%, O=C(CCSc1ccc(Cl)cc1)N1CCN(c2ncccn2)CC1 0.35%, CCn1cc(CN2CCC(C(=O)Nc3ccc(Oc4ccccc4F)cc3)CC2)c(C)n1 10.4%, COc1ccc2c(COC(=O)CCS(=O)(=O)c3ccc(C)cc3)cc(=O)oc2c1 6.52%, CCCC(=O)Oc1ccc2c(C)cc(=O)oc2c1 18.6%, COc1cc(C(C)=O)ccc1OCC(O)CN1CCN(c2c(C)cccc2C)CC1 (stereo unspecified) -5.73%, OCCOc1ccc(C2=NCCO2)cc1 -2.82%, CCN1CCN(CC(=O)Nc2ccc3c(c2)OCO3)C(=O)C1=O 3.32%, COc1ccc(Nc2cc3n(c(=O)n2)CCc2cc(OC)c(OC)cc2-3)cc1 10.4%, CCN(CC)c1ccc(Nc2cc3n(c(=O)n2)CCc2cc(OC)c(OC)cc2-3)cc1 31.5%, CCOc1ccc(N2C(=O)/C(=C/c3ccccn3)SC2=S)cc1 9.29%, COc1ccc(N2CCN(C(=O)CCc3ccc(S(=O)(=O)NC(C)C)cc3)CC2)cc1 11.6%, CC(C)CC(=O)Nc1ccnn1C1CCN(C(=O)c2ccc(F)cc2Cl)CC1 0.42%, O=C(NNC(=O)c1ccco1)c1ccc(NS(=O)(=O)c2cccs2)cc1 9.88%, COc1ccc(NC(=O)c2sc(SCc3ccccc3)nc2N)cc1 1.41%, COc1ccc(NC(=O)c2sc(SC)nc2N)cc1 3.33%, CC(=O)Nc1ccc2nc(CN3CCN(CC=C(C)C)C(CCO)C3)ccc2c1 (stereo unspecified) 5.4%, COc1ccc(C(=O)NNC(=O)C(=O)NC(C)c2ccccc2)cc1OC (stereo unspecified) -0.06%, O=C(O)c1ccc2c(c1)C(c1ccccc1)OC2=O (stereo unspecified) 11%, COc1ccccc1CC(=O)Nc1ccc(-c2nnc(-c3ccco3)o2)cc1 5.22%, CCOc1ccc(CCNC(=O)c2cccc(S(=O)(=O)N3CCCC3)c2)cc1OCC 2.19%, COc1ccc2c(c1)c(=O)oc1cc(O)ccc12 10.3%, Cc1cc(=O)oc2cc(O)ccc12 17.8%, O=c1cc(O)c2ccc(O)cc2o1 4.04%, COc1ccc2c(c1)oc(=O)c1ccccc12 2.39%, Clc1ccccc1N1CCN(Cc2c[nH]c3ccccc23)CC1 1.73%, O=C(Cn1nnc(-c2ccccc2)n1)Nc1ccccc1N1CCOCC1 -3.12%, C[N+]1=C(/C=C/Nc2ccccc2Cl)C(C)(C)c2ccccc21 21.8%, COC(=O)c1ccc2c(c1)C(C)(C)C(/C=C/c1ccccc1O)=[N+]2C 21.7%, O=C(NCc1ccco1)c1sc(=S)n2c1[nH]c(=O)c1ccccc12 23.2%, O=C(NC1CCCCC1)c1sc(=S)n2c1[nH]c(=O)c1ccccc12 6.27%, Cc1ccc(N(C(=O)c2csnn2)C(C(=O)NC2CCCCC2)c2ccccn2)cc1C (stereo unspecified) 4.41%, [O-][n+]1c2ccccc2cc2ccccc21 3.6%, Cc1ccc2ccccc2[n+]1CCCS(=O)(=O)[O-] 5.88%, CCCCC[n+]1cccc2c3ccccc3ccc21 5.51%, CCCCCCCCCC[n+]1cccc2c3ccccc3ccc21 23.8%, CN(C)C(=O)c1ccc(-c2nnc(NCc3ccccc3)c3ccccc23)cc1 17.7%, CCOC(=O)c1c(S(=O)(=O)NCC(=O)Nc2ccc(F)cc2)c(C)n(C)c1C 2.6%, CCOc1ccccc1NC(=O)Cn1c(=O)c(OCC)nc2cnccc21 13.5%, COc1ccc2ccccc2c1C1CC(=O)N2CN(C)CSC2=C1C#N (stereo unspecified) 28.9%, CN1CSC2=C(C#N)C(c3cccc(OCc4ccccc4)c3)CC(=O)N2C1 (stereo unspecified) 43.1%, COc1ccc(Br)cc1C1CC(=O)N2CN(Cc3ccccc3)CSC2=C1C#N (stereo unspecified) 35% and 18.8%, COc1ccc(C2CC(=O)N3CN(c4ccccc4F)CSC3=C2C#N)cc1OC (stereo unspecified) 51.3%, Cc1cccc(C(=O)N2CC3(C)CC2CC(C)(C)C3)c1 (stereo unspecified) 3.07%, O=C(c1cccc([N+](=O)[O-])c1)c1ccc2c(c1)OCCOCCOCCOCCO2 7.91%, Cc1cccc(N2CCN(C(=O)CCCn3c(=O)c4cccn4c4cccnc43)CC2)c1C 9.66%, CCN1CCN(C(=O)C2=CC(c3ccc(C)cc3)=NS(=O)(=O)N2C)CC1 16.5%, CCN1C(=O)N[C@@H](CCc2ccccc2)[C@@H](C(=O)OC)[C@H]1C 23.2%, COc1cccc(NC(=O)CSCC(=O)Nc2ccccc2)c1 13.8%, CCC(=O)Nc1ccc(N2CCCCC2)cc1 34.9%, CC(=O)Nc1ccc(N2CCN(C(C)=O)CC2)cc1 27.6%, CC(=O)Nc1ccc(N2CCCC2)cc1 0.723%, O=C(CN1CCCCC1)Nc1ccc(N2CCCCCC2)cc1 31.6%, CNC(=O)C12CC3CC(CC(Cl)(C3)C1)C2 11.2%, O=C(CC(C(=O)O)c1cccc(Br)c1)c1ccc(Cl)cc1 (stereo unspecified) 9.51%, N#Cc1cccc2cnccc12 7.69%, Nc1cccc2cnccc12 3.43%, O=C(CSc1ccc(-c2ccccc2)nn1)c1cccs1 3.38%, Cc1nonc1OCCNCc1c(C(=O)N(C)C)nc2ccc(Cl)cn12 6.84%, C(/C=C/c1ccco1)=N/N1CCN(c2ccccc2)CC1 7.94%, C(=C\c1ccco1)/C=N/n1cnnc1 21.7%, O=C1OC(c2ccc(Cl)cc2)=N/C1=C\C=C\c1ccco1 58.1%, S=c1[nH]nc(-c2ccncc2)n1/N=C/C=C/c1ccco1 28.8%, Cc1ccc(N/N=C/C=C/c2ccco2)cc1 12.9%, S=c1[nH]nc(-c2ccc(Cl)cc2)n1/N=C/c1ccco1 35.9%, Cc1ccccc1-n1nc2c(c1NC(=O)c1ccc3c(c1)OCO3)CS(=O)(=O)C2 5.82%, CC(=O)Nc1ccc(N(C(=O)c2ccccn2)C(C(=O)NC2CCCCC2)c2ccc(F)cc2)cc1 (stereo unspecified) 5.17%, Cc1ccc2[nH]c(=O)c(C(c3nnnn3C(C)(C)C)N(Cc3ccco3)CC3CCCO3)cc2c1 (stereo unspecified) 9.73%, Cc1occc1C(=O)Nc1sc2c(c1C(N)=O)CCC(C(C)(C)C)C2 (stereo unspecified) 16.6%, COc1cc(OC)c(N(C)S(=O)(=O)c2cccc(C(=O)OCc3c(C)noc3C)c2)cc1Cl 5.27%, Cc1ccc(N2C(=O)C3CCC(C)(C2=O)C3(C)C)cc1 (stereo unspecified) 1.07%, O=C(Cn1cnc2ccccc2c1=O)Nc1nc2ccccc2s1 4.55%, Cc1nnsc1C(=O)N1CCCC(C(=O)c2ccc(C(F)(F)F)cc2)C1 (stereo unspecified) -2.34%, Cc1cccc(OCC(=O)N2CCN(c3nnc(-c4ccccc4)c4ccccc34)CC2)c1 12.7%, CCn1cc(C(=O)NCC(C)C)c(=O)c2cc(F)c(N3CCN(C)CC3)cc21 15.3%, COc1cc(OC)cc(C(=O)NCC2CCCN(C(=O)c3csc(C(C)C)n3)C2)c1 (stereo unspecified) 12.6%, Cc1ccc(COc2ccc(S(=O)(=O)N3CCCC3)cc2C(N)=O)cc1 4.61%, O=C(Nc1ccc(F)cc1)Oc1ccc[nH]c1=O 9.86%, COc1ccccc1N1CCN(C(=O)/C=C/c2ccc(C)cc2)CC1 9.93%, CCc1ccc2[nH]c(=O)c(CN(CC3CCCO3)C(=S)NCc3ccco3)cc2c1 (stereo unspecified) 10.7%, O=C(CSc1n[nH]c(=O)n1Cc1ccco1)Nc1ccccc1Cl 12.1%, N=c1n(CCO)c2ccccc2n1CCN1CCCCC1 6.21%, COc1ccc(N2C(=O)c3ccccc3NC23CCCCC3)cc1 -1.05%, COc1ccc(N2C(=O)c3ccccc3NC23CCCC3)cc1 5.28%, O=[N+]([O-])c1cccc(S(=O)(=O)c2cccc([N+](=O)[O-])c2)c1 3.63%, O=C(/C(=C(\[O-])c1ccccc1)[n+]1ccc2ccccc2c1)c1ccc([N+](=O)[O-])cc1 15%, CCC(C)N(C(=O)CSc1nnc(-c2ccco2)n1C)C1CCS(=O)(=O)C1 (stereo unspecified) 13.2%, CCc1nc2nc(C)c(NS(=O)(=O)c3ccc(C)c(C)c3)c(=O)n2[nH]1 4.17%, O=C(Oc1ccc(-c2nnco2)cc1)C1CCN(C(=O)c2ccc(F)cc2)CC1 5.55%, COC(=O)N/C(C)=C1/NC(=O)c2ccccc2C(c2ccccc2)N1 (stereo unspecified) 6.67%, O=C(O)c1ccc2c(=O)n3c(nc2c1)/C(=C/c1ccc(Cl)c(Cl)c1)CC3 24.8%, CC(=O)c1ccc(OC(=O)C(CCS(C)(=O)=O)N2C(=O)c3ccccc3C2=O)cc1 (stereo unspecified) 3.15%, COc1ccc(NC(=O)C(CCS(C)(=O)=O)N2C(=O)c3ccccc3C2=O)cc1 (stereo unspecified) 11.7%, CCOC(=O)N1CCN(C(=O)CC(C)S(=O)(=O)c2cc3c(cc2C)NC(=O)CO3)CC1 (stereo unspecified) 6.54%
